Laboratory results published in PubChem BioAssay (NCATS).
Records with an inconclusive call do not appear. Unless noted, the call rests on the fitted dose curve; in most records, active means well fitted curve in either direction with a large enough effect (not every such curve was filed as active); inconclusive means small, poorly fitted or top-dose-only effect, or another doubt; inactive means flat fitted curve, though single readings scatter.

Columns and labels:
[1] = AP1 Signaling Pathway (AID 357); details: ME-180 AP-1-bla reporter, EGF-induced, beta-lactamase ratio, 5 h; at 17.2 µM (top of the series) unless noted;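 further: ME-180 reporter cells stimulated with EGF at its EC50 level; on the % scale 0 is the no-effect control and ±100 the full control effect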
Summary of the method: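 Modulation of EGF-driven AP-1 transcription was assessed with a beta-lactamase reporter in ME-180 cells. Compound and EC50 EGF were co-incubated 5 hours at 37 °C before 2.5-hour CCF4 loading at room temperature and dual-emission reading.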

[2] = NFAT Signaling Pathway (AID 444); details: Jurkat NFAT-bla M1, carbachol, beta-lactamase ratio, 5 h; at 17.2 µM (top of the series) unless noted;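 further: carbachol stimulus at about its EC50 of 1 µM final; on the % scale 0 is the no-effect control and ±100 the full control effect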
Summary of the method: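 Read-out: CCF4 FRET ratio (460 nm/530 nm) after 1 h RT dye loading, used for %activity and AC50 from titration series. Cells: Jurkat NFAT-β-lactamase/M1 line, treated with compound plus 1 uM carbachol for 5 h, 37 °C.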

[3] = Stat Signaling Pathway (AID 446); details: ME-180 (cervical carcinoma) SIE beta-lactamase reporter, IL-6 stimulated, 5 h; at 17.2 µM (top of the series) unless noted;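 further: ME-180 cervical cancer cells given 40 pM IL-6 alongside compound; SIE-controlled beta-lactamase reporter measured as 460/530 nm FRET emission ratio; on the % scale 0 is the no-effect control and ±100 the full control effect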
Summary of the method: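 Compound effects on IL-6-induced STAT reporter activity were measured in ME-180 cells. After overnight culture, cells were co-treated with 40 pM IL-6 for 5 hrs before beta-lactamase substrate loading at room temperature.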

[4] = target: Glucocorticoid receptor (Homo sapiens) (UniProt P04150); test: GR-GFP Redistribution (AID 450;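 active means compounds whose dose series gives a full or clear partial fitted curve of increased nuclear translocation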; further: potency means the concentration at half of the fitted maximal effect)
Sequence of Glucocorticoid receptor (Homo sapiens) (P04150 whole entry, looked up): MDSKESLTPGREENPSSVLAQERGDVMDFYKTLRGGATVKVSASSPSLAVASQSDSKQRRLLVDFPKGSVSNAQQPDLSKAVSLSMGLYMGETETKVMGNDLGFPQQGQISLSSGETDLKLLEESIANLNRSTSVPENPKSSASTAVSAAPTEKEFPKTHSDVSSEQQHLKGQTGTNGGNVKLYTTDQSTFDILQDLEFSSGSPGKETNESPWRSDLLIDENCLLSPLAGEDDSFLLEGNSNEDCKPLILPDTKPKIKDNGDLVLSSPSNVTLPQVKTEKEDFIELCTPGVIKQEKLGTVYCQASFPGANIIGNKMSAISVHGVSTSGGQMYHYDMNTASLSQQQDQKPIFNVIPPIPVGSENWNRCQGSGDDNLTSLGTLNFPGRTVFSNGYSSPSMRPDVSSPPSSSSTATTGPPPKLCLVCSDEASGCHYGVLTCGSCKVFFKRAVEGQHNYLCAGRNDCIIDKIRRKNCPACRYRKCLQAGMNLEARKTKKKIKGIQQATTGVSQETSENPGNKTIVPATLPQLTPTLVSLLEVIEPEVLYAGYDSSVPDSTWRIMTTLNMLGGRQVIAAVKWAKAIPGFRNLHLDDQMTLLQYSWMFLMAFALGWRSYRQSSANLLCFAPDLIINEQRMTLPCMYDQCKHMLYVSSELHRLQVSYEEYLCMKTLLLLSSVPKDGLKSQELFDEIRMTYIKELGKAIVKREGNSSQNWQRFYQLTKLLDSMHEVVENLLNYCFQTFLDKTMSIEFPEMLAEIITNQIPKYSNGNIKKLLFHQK

COc1ccc(C2C(C#N)=C(N)SC(N)=C2C#N)cc1OC
inactive: activity change, negative = inhibition [1] 5.54% | activity change, negative = inhibition [2] 29.6% | activity, negative = inhibition [3] 3.8% | Potency [4] > 20.6 µM

Cc1ccc(C2CC(c3cccs3)n3nc(N)nc3N2)cc1 (stereo not given)
inactive: activity change, negative = inhibition [1] 2.57% | activity change, negative = inhibition [2] 6.31% | activity, negative = inhibition [3] 3.76% | Potency [4] > 20.6 µM

S=c1[nH]nc(-c2ccco2)n1Cc1ccccc1
inactive: activity change, negative = inhibition [1] 6.39% | activity change, negative = inhibition [2] 3.89% | activity, negative = inhibition [3] 21.7% | Potency [4] > 20.6 µM

CCC(=O)OC1=C2C(=Nc3c(c(=O)n(C)c(=O)n3C)C2c2ccccc2)c2ccccc21 (stereo not given)
inactive: activity change, negative = inhibition [1] 8.9% | activity change, negative = inhibition [2] -4% | activity, negative = inhibition [3] 14.9% | Potency [4] > 20.6 µM

COC(=O)c1ccccc1N1C(=O)[C@@H]2C(c3ccc(Br)cc3)=NO[C@@H]2C1=O
inactive: activity change, negative = inhibition [1] 11.9% | activity change, negative = inhibition [2] 19.8% | activity, negative = inhibition [3] 7.92% | Potency [4] > 20.6 µM

CC(=O)/C(C#N)=C1\NC(=O)C(Cc2ccccc2)S1 (stereo not given)
inactive: activity change, negative = inhibition [1] 0.644% | activity change, negative = inhibition [2] -11.2% | activity, negative = inhibition [3] 3.16% | Potency [4] > 20.6 µM

O=C(Nc1ncn[nH]1)c1c(Cl)ccc(Cl)c1Cl
inactive: activity change, negative = inhibition [1] 13.1% | activity change, negative = inhibition [2] 1.62% | activity, negative = inhibition [3] -0.714% | Potency [4] > 20.6 µM

COc1ccc(/C(O)=C2/C(=O)C(=O)N(Cc3ccco3)C2c2cccs2)cc1 (stereo not given)
inactive: activity change, negative = inhibition [1] 7% | activity change, negative = inhibition [2] -13.1% | activity, negative = inhibition [3] -19.8% | Potency [4] > 20.6 µM

Cc1cc(CCC(=O)O)c(C)cc1CCC(=O)O
inactive: activity change, negative = inhibition [1] 14.2% | activity change, negative = inhibition [2] 2.85% | activity, negative = inhibition [3] 7.37% | Potency [4] > 20.6 µM

Cc1c(NS(=O)(=O)c2cccc3nsnc23)c(=O)n(-c2ccccc2)n1C
inactive: activity change, negative = inhibition [1] 16.3% | activity change, negative = inhibition [2] -7.17% | activity, negative = inhibition [3] 0.737% | Potency [4] > 20.6 µM

CN=C1c2c(-c3ccccc3)c3cc(OC)ccc3n2CCN1C
inactive: activity change, negative = inhibition [1] 24.6% | activity change, negative = inhibition [2] -8.39% | activity, negative = inhibition [3] -1.77% | Potency [4] > 20.6 µM

CCOC(=O)c1c(C)n(C)c2ccc(OC)c(NC(=O)CN3CCC4(CC3)OCCO4)c12
inactive: activity change, negative = inhibition [1] -3.92% | activity change, negative = inhibition [2] 1.31% | activity, negative = inhibition [3] 3.03% | Potency [4] > 20.6 µM

CC1CN(C2CCN(S(=O)(=O)c3ccc4ccccc4c3)CC2)CC(C)O1 (stereo not given)
inactive: activity change, negative = inhibition [1] -3.99% | activity change, negative = inhibition [2] -12.1% | activity, negative = inhibition [3] -8.2% | Potency [4] > 20.6 µM

CC(NC(=O)NCCCC(=O)O)(C(F)(F)F)C(F)(F)F
inactive: activity change, negative = inhibition [1] 1.88% | activity change, negative = inhibition [2] -1.55% | activity, negative = inhibition [3] 1.17% | Potency [4] > 20.6 µM

COc1cc([C@@H]2[C@H]3CN(C)CC=C3C(C#N)=C(N)C2(C#N)C#N)cc2c1OCO2
inactive: activity change, negative = inhibition [1] -11% | activity change, negative = inhibition [2] 9.82% | activity, negative = inhibition [3] 10.9% | Potency [4] > 20.6 µM

Cc1c(/C(O)=C2/C(=O)C(=O)N(CCCN3CCOCC3)C2c2ccncc2)cnn1-c1ccccc1 (stereo not given)
inactive: activity change, negative = inhibition [1] 5.29% | activity change, negative = inhibition [2] -3.84% | activity, negative = inhibition [3] 5.14% | Potency [4] > 20.6 µM

Cc1csc(SCCn2c(Br)nc3c2c(=O)[nH]c(=O)n3C)n1
inactive: activity change, negative = inhibition [1] 1.52% | activity change, negative = inhibition [2] 4.32% | activity, negative = inhibition [3] 1.99% | Potency [4] > 20.6 µM

CC(C)(C)C1=Nn2c(nnc2-c2ccco2)SC1
inactive: activity change, negative = inhibition [1] 2.22% | activity change, negative = inhibition [2] 11.1% | activity, negative = inhibition [3] 8.01% | Potency [4] > 20.6 µM

Cn1nnnc1-c1cc(Br)ccc1NC(=O)c1ccccc1
inactive: activity change, negative = inhibition [1] 28.6% | activity change, negative = inhibition [2] -1.05% | activity, negative = inhibition [3] 24.3% | Potency [4] > 20.6 µM

N#Cc1c2c(c(-c3ccco3)[nH]c1=O)CCCC2
inactive: activity change, negative = inhibition [1] -0.634% | activity change, negative = inhibition [2] 10.5% | activity, negative = inhibition [3] -2.06% | Potency [4] > 20.6 µM

CC/C(=N\O)c1ccc(OC)c(OC)c1
inactive: activity change, negative = inhibition [1] 4.83% | activity change, negative = inhibition [2] 2.19% | activity, negative = inhibition [3] 3.07% | Potency [4] > 20.6 µM

N#C/C(C(=O)N1CCCCC1)=C1\Nc2ccccc2S1
inactive: activity change, negative = inhibition [1] -15% | activity change, negative = inhibition [2] 11.9% | activity, negative = inhibition [3] -10.3% | Potency [4] > 20.6 µM

Cc1cc(N2C(=O)C(=O)/C(=C(/O)c3ccc(F)cc3)C2c2cccc(Br)c2)no1 (stereo not given)
inactive: activity change, negative = inhibition [1] -7.98% | activity change, negative = inhibition [2] 2.37% | activity, negative = inhibition [3] -29.1% | Potency [4] > 20.6 µM

CCCc1nc2n[nH]c(N)c2c2c1COC(C)(C)C2
inactive: activity change, negative = inhibition [1] 2.75% | activity change, negative = inhibition [2] -0.018% | activity, negative = inhibition [3] 2.38% | Potency [4] > 20.6 µM

COc1cc(S(=O)(=O)N2CCN(C)CC2)c(OC)cc1Br
inactive: activity change, negative = inhibition [1] 9.1% | activity change, negative = inhibition [2] -13.8% | activity, negative = inhibition [3] 3.25% | Potency [4] > 20.6 µM
